Assay results from PubChem BioAssay.

molecular target: 6-phosphogluconate dehydrogenase, decarboxylating (Homo sapiens) (UniProt P52209); assay: inhibition of human phosphogluconate dehydrogenase – biochemical, recombinant enzyme, NADPH absorbance, primary screen (AID 1159550); conditions: recombinant 6PGD, NADPH absorbance 341 nm; at 10 µM; hits give high values
Sequence (P52209 whole entry, looked up): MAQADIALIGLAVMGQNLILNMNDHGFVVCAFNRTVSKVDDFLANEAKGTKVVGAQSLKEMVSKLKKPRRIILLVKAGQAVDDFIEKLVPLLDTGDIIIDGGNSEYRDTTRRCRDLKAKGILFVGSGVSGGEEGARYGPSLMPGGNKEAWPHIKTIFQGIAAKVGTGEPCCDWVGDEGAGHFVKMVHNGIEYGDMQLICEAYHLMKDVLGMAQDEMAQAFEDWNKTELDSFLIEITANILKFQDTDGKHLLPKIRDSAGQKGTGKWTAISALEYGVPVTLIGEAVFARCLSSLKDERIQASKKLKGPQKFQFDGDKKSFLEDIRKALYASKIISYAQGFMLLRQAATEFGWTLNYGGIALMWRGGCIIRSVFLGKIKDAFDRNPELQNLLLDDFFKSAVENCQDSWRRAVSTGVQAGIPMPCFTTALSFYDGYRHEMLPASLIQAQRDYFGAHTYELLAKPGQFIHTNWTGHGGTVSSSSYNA

inhibition, inactive:
CC(C)C1=CC2=CC[C@@H]3[C@](C)(CCC[C@@]3(C)C(=O)O)[C@H]2CC1 -6.38%, COC(=O)c1c(C)cc(OC)cc1O -8.1%, COc1cc(O)c2c(=O)cc(-c3ccc(OC)c(-c4c(O)cc(O)c5c(=O)cc(-c6ccc(O)cc6)oc45)c3)oc2c1 -1.48%, O=C1C=C(O)c2ccccc2C1=O 5.16%, CCC(=O)OC1[C@@H]2CC3=C4CC(=O)O[C@@H](c5ccoc5)[C@]4(C)CCC3[C@@](C)(C2=O)[C@@H](CC(=O)OC)C1(C)C (stereo not given in full) -1.17%, COC(=O)CC[C@@H](C)[C@H]1CC[C@H]2[C@@H]3[C@H](O)C[C@@H]4C[C@H](O)CC[C@]4(C)[C@H]3C[C@H](O)[C@]12C -4.15%, CC1C2[C@]3(CC[C@H]1C)CCC1(C)[C@@]2(C=CC2[C@@]4(C)CCC(=O)C(C)(C)C4CC[C@]21C)OC3=O (stereo not given in full) 17.9%, CC1(C)[C@@H](O)CC[C@]2(C)[C@H]3C(=O)C=C4[C@H]5C[C@@](C)(C(=O)O)CC[C@]5(C)CC[C@@]4(C)[C@]3(C)CC[C@@H]12 -38.1%, CC(C)[C@@H](C)/C=C/[C@@H](C)[C@H]1CC[C@H]2C3=CC=C4C[C@@H](O)CC[C@]4(C)[C@H]3CC[C@]12C -7.51%, CC(=O)N1CCC[C@H]1C(=O)O 11.4%, COc1ccc2c(c1)CC[C@@H]1[C@@H]2CC[C@]2(C)[C@@H](O)CC[C@@H]12 -8.02%, O=C(O)c1cc(O)c2c(c1)C(=O)c1cc(O)cc(O)c1C2=O 6.18%, CCC(C)C(=O)OC1[C@@H]2CC3=C4CC(=O)O[C@@H](c5ccoc5)[C@]4(C)CCC3[C@@](C)(C2=O)[C@@H](CC(=O)OC)C1(C)C (stereo not given in full) 6.33%, COc1cc(C)c(C(=O)Oc2cc(C)c(C(=O)O)c(O)c2C)c(O)c1C=O 2.14%, CC(=O)/C=C\[C@@H]1[C@@]2(C)CCCC(C)(C)C2CC[C@@]1(C)O (stereo not given in full) 14.1%, C[C@@H]1CC[C@@]2(OC1)O[C@H]1C[C@H]3[C@@H]4CC[C@H]5C[C@@H](O)CC[C@]5(C)[C@H]4CC[C@]3(C)[C@H]1[C@@H]2C -2.45%, COC(=O)[C@@H]1OC(=O)[C@H]2O[C@@]23[C@@]1(C)CCC1[C@@]2(C)CCC(=O)C(C)(C)C2C[C@@H](OC(C)=O)[C@]13C (stereo not given in full) 7.3%, CCOC(=O)c1c(C)cc(OC)cc1O 13.5%, N[C@@H](CSCSC[C@H](N)C(=O)O)C(=O)O 6.1%, C=C1[C@@H]([C@@]2(C)C=CC(=O)C(C)(C)[C@@H]2CC(=O)OC)CC[C@@]2(C)C(c3ccoc3)OC(=O)[C@H]3O[C@]132 (stereo not given in full) 0.696%, CC(=O)O[C@H]1CC[C@@]2(C)[C@H](CC[C@@H]3[C@@H]2CC[C@]2(C)[C@@H]4[C@H](C[C@@H]32)O[C@]2(CC[C@@H](C)CO2)[C@H]4C)C1 13.5%, CC(=O)O[C@]1(C)CC[C@@]23C[C@@H]1C(C)(C)[C@@H]2CC[C@H]3C 13.3%, CC(=O)OC1C[C@@]2(C)[C@H](c3ccoc3)OC(=O)[C@H]3O[C@]32[C@@]2(C)C1[C@]1(C)C(C[C@H]2OC(C)=O)C(C)(C)[C@H](OC(C)=O)C[C@@H]1OC(C)=O (stereo not given in full) -3.59%, O=c1cc(-c2ccc(O)cc2)oc2cc(O[C@@H]3O[C@H](CO)[C@@H](O)[C@H](O)[C@H]3O)cc(O)c12 -5.65%, O=C(O)CN(CC(=O)O)Cc1cc2c(cc1O)Oc1cc(O)c(CN(CC(=O)O)CC(=O)O)cc1C21OC(=O)c2ccccc21 -1.59%, CC(=O)O[C@H]1CC[C@@]2(C)C(=CC(=O)[C@H]3[C@@H]4CC[C@H]([C@H](C)CCCC(C)C)[C@@]4(C)CC[C@@H]32)C1 -8.76%, C[C@@H]1O[C@@H](Oc2c(-c3ccc(O)c(O)c3)oc3cc(O)cc(O)c3c2=O)[C@H](O)[C@H](O)[C@H]1O -14.2%, C=C(C)CCCC(C)CCOC(C)=O (stereo not given) 8.09%, CC1CCC(C(C)C)C(OC(=O)c2ccccc2)C1 (stereo not given) 3.54%, C[C@@H]1CC[C@H]2[C@](C)(CO)[C@@H](O)CC[C@]2(C)[C@@]12CC[C@@](CO)(CCO)O2 -5.82%, C[C@H](CCC(=O)O)[C@H]1CC[C@H]2[C@@H]3[C@H](O)C[C@@H]4C[C@H](O)CC[C@]4(C)[C@H]3C[C@H](O)[C@]12C -7.09%, COC(=O)[C@@H]1OC(=O)C2OC23[C@@]1(C)CCC1[C@]2(C)C(C[C@H](O)[C@]13C)C(C)(C)[C@H](OC(C)=O)C[C@@H]2OC(C)=O (stereo not given in full) -8.14%, O=C(Cc1ccccc1)NO -18.4%, OC[C@H]1O[C@@](CO)(O[C@H]2O[C@H](CO)[C@@H](O)[C@H](O)[C@H]2O)[C@@H](O[C@H]2O[C@H](CO)[C@@H](O)[C@H](O)[C@H]2O)[C@@H]1O 15.1%, C=C1CCC2C(CC2(C)C)C(=C)CC/C1=N/O (stereo not given) 16.7%, C=C1C(=O)OC2CC1C(OC(C)=O)C/C(C)=C/CC/C(C)=C\CCC2(C)O (stereo not given) 10.9%, CC1(C)CC[C@]2(C(=O)O)CC[C@]3(C)C(=CC[C@@H]4[C@@]5(C)CC[C@H](O)[C@@](C)(CO)[C@@H]5CC[C@]43C)[C@@H]2C1 -1.09%, CC(=O)CC(=O)CCC(=O)O 9.16%, COC(=O)C[C@H]1C(C)(C)[C@H](OC(C)=O)[C@@H]2CC3=C4CC(=O)O[C@@H](c5ccoc5)[C@]4(C)CC[C@@H]3C1(C)C2=O 7.02%, COc1cccc(/C=C/C(=O)O)c1C(C)C 0.939%
